This is part of a sample that, as a whole, favours compounds with a hit. Of some 83,000 tested, about 20% had one in any assay.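 The test compound was applied at a single concentration to cells in 96-well plates for 48 hours, and percent growth was recorded.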 Values without a mark were called inactive. Active and inactive are the calls of the source. Rule for the calls: active = growth percent below 10; inactive = the rest.
What was measured:
Experiment in all cases: NCI-60 one-dose screen, 48 h (100 = growth as untreated, 0 = no growth, -100 = all killed)
Details in all cases: 10 µM unless noted
K-562 leukemia = system: K-562 leukemia
MALME-3M melanoma = system: MALME-3M melanoma
MDA-MB-231 breast = system: MDA-MB-231 breast
RXF 393 renal = system: RXF 393 renal
SF-268 CNS = system: SF-268 CNS
SF-295 CNS = system: SF-295 CNS
SF-539 CNS = system: SF-539 CNS
UACC-257 melanoma = system: UACC-257 melanoma
M14 melanoma = system: M14 melanoma
HCT-15 colon = system: HCT-15 colon
HT29 colon = system: HT29 colon
SNB-75 CNS = system: SNB-75 CNS
SNB-19 CNS = system: SNB-19 CNS
U251 CNS = system: U251 CNS
PC-3 prostate = system: PC-3 prostate
SK-MEL-5 melanoma = system: SK-MEL-5 melanoma
UACC-62 melanoma = system: UACC-62 melanoma
SK-MEL-28 melanoma = system: SK-MEL-28 melanoma
SK-MEL-2 melanoma = system: SK-MEL-2 melanoma
LOX IMVI melanoma = system: LOX IMVI melanoma

SMILES	growth (K-562 leukemia)	growth (MALME-3M melanoma)	growth (MDA-MB-231 breast)	growth (RXF 393 renal)	growth (SF-268 CNS) [%]	growth (SF-295 CNS)	growth (SF-539 CNS)	growth (UACC-257 melanoma)	growth (M14 melanoma)	growth (HCT-15 colon)	growth (HT29 colon)	growth (SNB-75 CNS) [%]	growth (SNB-19 CNS)	growth (U251 CNS)	growth (PC-3 prostate)	growth (SK-MEL-5 melanoma)	growth (UACC-62 melanoma)	growth (SK-MEL-28 melanoma)	growth (SK-MEL-2 melanoma)	growth (LOX IMVI melanoma)
Nc1c(C(=O)Nc2ccc(C(F)(F)F)cc2)sc2nc(-c3cnccn3)cc(-c3cccs3)c12	35.5%	89%	66.2%	25.5%	78.6	78.7%	-54.1% (active)	95.8%	49.4%	78.6%	95%	34.2	52.2%	79.5%	42.2%	90.1%	84.6%	89.8%	101%	–
COc1cc(/C=C/C(=O)c2ccccc2)ccc1Oc1nc(NCCO)nc(N2CCOCC2)n1	22.9%	93.7%	97.1%	105%	103	99.7%	94.2%	95.4%	99.3%	90.9%	105%	99.8	97.8%	88.4%	84.9%	99.3%	92.9%	107%	103%	–
O=C1C2=C(C(=O)c3c(O)cccc31)C(c1ccco1)c1sc(=O)[nH]c1S2 (stereo not given)	22%	-92.3% (active)	8.88% (active)	32.5%	50.7	-15.6% (active)	-24% (active)	-28.2% (active)	-97.6% (active)	10.8%	12.5%	32.4	13.6%	11.5%	8.77% (active)	–	-74.9% (active)	-28.8% (active)	-7.37% (active)	-2.86% (active)
COC(=O)C1CN(S(=O)(=O)/N=C2\NC(=O)NC2=C(Cl)Cl)C1	101%	104%	106%	123%	103	104%	101%	101%	101%	107%	111%	113	100%	105%	99.3%	100%	95.7%	112%	108%	–
Nc1nc(N)c2c(n1)NC(c1ccc(F)cc1)CC(c1ccc(Nc3nc(NCCO)nc(Nc4ccc(Cl)cc4)n3)cc1)=N2 (stereo not given)	0.513% (active)	-60.4% (active)	-75.8% (active)	-77.4% (active)	38.7	9.06% (active)	-78.9% (active)	106%	-66.1% (active)	-48.3% (active)	-52.1% (active)	44.3	8.01% (active)	-76.6% (active)	22.7%	-81% (active)	49.8%	-82.9% (active)	26.3%	–
Cc1c(Nc2nnc(SCC(=O)Nc3sc4c(c3C#N)CCCC4)s2)c(=O)n(-c2ccccc2)n1C	93.5%	119%	98.4%	118%	103	107%	102%	116%	103%	103%	117%	127	100%	102%	101%	102%	92.9%	107%	106%	–
COc1cc(/C=C/C(=O)c2cc(OC)c(OC)c(OC)c2)ccc1OCc1ccccc1	10.2%	63.1%	47.7%	75%	43.3	50.8%	8.77% (active)	68.9%	65.7%	13.3%	5.03% (active)	13	34%	13.6%	40.1%	63.2%	38.8%	78.8%	80.7%	–
COc1cc(OC)c(S(=O)(=O)NNC(=O)c2ccncc2)cc1C(=O)/C=C/c1ccc(C)cc1	27.3%	95.5%	67.4%	82.9%	60.9	107%	65.3%	99.6%	56.4%	85.3%	95.1%	73	66.7%	68.1%	45.9%	94.2%	76.2%	104%	109%	–
COc1cccc(OC)c1-c1nnn(C)c1C(=S)N1CCN(c2ccc([N+](=O)[O-])cc2Cl)CC1	91.5%	89.2%	90.5%	82.4%	98.9	89.9%	95.8%	108%	97%	89.6%	104%	92.2	92.7%	97.9%	54%	90.1%	69.1%	98.3%	110%	–
COc1ccccc1/C=C/C=N/NC1=NC2C(S1)N(C)C(=O)N2C (stereo not given)	9.44% (active)	43.8%	40%	-20.8% (active)	52	16.2%	5.56% (active)	78.8%	19%	30.4%	6.54% (active)	18.5	29.1%	25.1%	30.2%	–	46.7%	56%	23.9%	35.3%
O=C(Oc1ccc2ccc(=O)oc2c1)c1ccc(Cl)cc1	115%	102%	103%	116%	106	101%	101%	106%	107%	97.9%	115%	112	93.2%	106%	103%	101%	97.3%	109%	113%	–
Nc1cc(-c2c[nH]c3ccc(F)cc23)nc2cc(-c3c[nH]c4ccc(F)cc34)nn12	0.113% (active)	94.9%	70.6%	128%	91.8	85.4%	87.4%	116%	79.3%	31%	-60.9% (active)	79	106%	3.43% (active)	78.8%	92.8%	104%	109%	116%	–
COc1cc2nc(-c3ccc(Cl)cc3)cc(OCCCNCC3CCCO3)c2cc1OC (stereo not given)	16.7%	12.3%	33.8%	31.3%	77.9	34.5%	56.4%	-33.9% (active)	-71.5% (active)	23.9%	16.1%	60.4	82.5%	61.4%	52.2%	50.1%	-56.2% (active)	8.95% (active)	124%	–
O=C(N/N=C/c1ccc(Cl)s1)c1[nH]c2ccc(Br)cc2c1-c1ccccc1	6.77% (active)	53.4%	1.52% (active)	71.7%	42.1	15.5%	3.35% (active)	52%	5.47% (active)	15.6%	3.1% (active)	28.1	33.2%	16.5%	30.2%	-23% (active)	41.4%	61.6%	13.1%	–
Cc1ccccc1NC(=O)/C=C/c1ccc(OCCOc2ccc3c(C)cc(=O)oc3c2)cc1	88.8%	89.7%	91.8%	95.3%	89.2	104%	50.8%	101%	98.2%	74.7%	96.7%	84.1	86.4%	85.8%	95.8%	–	91.6%	90.9%	103%	88.5%

Reference: PubChem BioAssay (NCI)
